Compound activity: PubChem BioAssay, National Center for Advancing Translational Sciences (NCATS)
VDR inh – inhibitors of human vitamin D receptor; P11473; VDR-SRC2-3 peptide fluorescence polarization, 2 h; Potency, µM, without a hit: max response, negative = inhibition, actives largely listed as inhibitors; 0.93% of 400,000 active; also: potency is read from the fitted curve at half-maximal effect; % is scaled to controls: 0 for no effect and ±100 for the full control effect
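Two reagent solutions held at 4 deg C in the dark were dispensed, compounds pinned at 23 nl, and the mixture incubated 2 h at room temperature. Read-out: fluorescence polarization of VDR–SRC2-3 peptide binding.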
PLK1 PBD block – blocks phosphopeptide binding to human PLK1 polo-box domain | 2.8% of 360,000 active | Plk1 PBD binding of FITC phosphopeptide, fluorescence polarization | P53350 | Potency, µM, without a hit: max response, negative = inhibition, most hits filed as inhibitors | AID 720504; also: potency is read from the fitted curve at half-maximal effect; series mostly up to about 57 µM; % is scaled to controls: 0 for no effect and ±100 for the full control effect; nearly all actives have a fitted effect of over 65% in size
Target sequence (P53350 whole entry, looked up, the tested form may be a part): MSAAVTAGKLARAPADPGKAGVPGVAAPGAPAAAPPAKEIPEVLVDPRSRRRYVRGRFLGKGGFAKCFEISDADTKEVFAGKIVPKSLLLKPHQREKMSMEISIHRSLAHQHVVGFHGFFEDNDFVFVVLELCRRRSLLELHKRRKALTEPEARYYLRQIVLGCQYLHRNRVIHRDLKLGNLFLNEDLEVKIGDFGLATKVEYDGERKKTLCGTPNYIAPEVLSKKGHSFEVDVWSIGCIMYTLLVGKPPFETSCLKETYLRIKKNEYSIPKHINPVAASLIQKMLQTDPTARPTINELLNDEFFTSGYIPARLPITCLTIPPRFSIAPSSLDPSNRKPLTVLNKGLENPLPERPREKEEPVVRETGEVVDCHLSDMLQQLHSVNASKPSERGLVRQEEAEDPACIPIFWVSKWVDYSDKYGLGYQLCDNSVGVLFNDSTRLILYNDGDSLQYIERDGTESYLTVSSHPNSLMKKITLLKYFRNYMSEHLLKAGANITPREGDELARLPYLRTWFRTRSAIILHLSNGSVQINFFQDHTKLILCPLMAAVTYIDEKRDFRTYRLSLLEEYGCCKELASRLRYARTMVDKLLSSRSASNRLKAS
TrxR1 substrate – is turned over as a substrate by rat TrxR1 | purified TrxR1 substrate turnover, NADPH consumption readout | 0.01% of 390,000 active | O89049 | Potency, µM (titrated, usually from 114 µM), for the others: top-dose activity change, negative = substrate turnover; also: potency is read from the fitted curve at half-maximal effect; % is scaled to controls: 0 for no effect and ±100 for the full control effect; nearly all actives have a fitted effect of over 50% in size
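Rat TrxR1, dispensed at 90 nM, was prereduced with 400 uM NADPH (final) for 5 min at ~22 deg C, then incubated with compound 15 min before 400 uM selenite. A first-read NADPH fluorescence drop versus no-compound background flagged substrates.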
Sfp PPTase inh – Sfp phosphopantetheinyl transferase inhibition; Q9F4F7; Biochemical Sfp PPTase activity, qHTS; Potency, µM, for inactives: largest response in the series, negative = inhibition, usual class: inhibitors; 3.5% of 310,000 active; AID 1490;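 also: the enzyme is Sfp with the accession as filed and its product quenches rhodamine fluorescence; potency is read from the fitted curve at half-maximal effect; 0% = enzyme reaction without inhibitor and -100% = no enzyme wells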
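After 15 min at room temperature with compound, 15 nM Sfp received 5 uM rhodamine-CoA plus 12.5 uM BHQ-2-ybbR (50 mM Hepes pH 7.6, 10 mM MgCl2). Rate came from the fluorescence difference over 30 min, ex 525/em 598 nm.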
rTrxR1 inhibitor – blocks rat thioredoxin reductase 1; 1% of 390,000 active; AID 588453; recombinant rTrxR1, NADPH fluorescence consumption, selenite substrate; Potency, µM (series often up to 114 µM), without a hit: at the top dose activity change, negative = inhibition, usual class: inhibitors; O89049; also: potency is read from the fitted curve at half-maximal effect; % is scaled to controls: 0 for no effect and ±100 for the full control effect; nearly all actives have a fitted effect of over 65% in size
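Rat TrxR1 (90 nM in the dispensed reagent) was pre-reduced with 400 uM NADPH for 5 min at room temperature, then incubated with compound for 15 min. After 400 uM selenite was added, NADPH fluorescence (Ex 340/Em 450 nm) was followed for 8 min.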
IDH1 R132H inh – inhibitors of human mutant IDH1 R132H. O75874. 0.093% of 390,000 active. Potency, µM (titrated, usually from 76.6 µM), inactives show at the highest dose activity change, negative = inhibition, actives largely listed as inhibitors. IDH1-R132H enzyme, NADPH consumption, diaphorase/resazurin fluorescence; also: potency is read from the fitted curve at half-maximal effect; % is scaled to controls: 0 for no effect and ±100 for the full control effect; nearly all actives have a fitted effect of over 65% in size
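IDH1-R132H (0.5 ug/mL dispensed) in pH 7.5 Tris buffer was preincubated 30 min with compound, then given a substrate mix of 0.016 mM NADPH and 2 mM alpha-KG for 80 min at room temperature; remaining NADPH was read by diaphorase/resazurin fluorescence.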
IDH1 autofl – autofluorescence interference, mutant IDH1 hit counter-screen; shares compounds with IDH1 R132H inh; Resorufin detection reagent fluorescence interference, cell-free; inhibition of signal, % at 51.2 µM; 750 tested, under 10 active; AID 623980;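 also: 0% = wells with normal resorufin and full inhibition = wells lacking resorufin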
IDH1 WT – inhibits human wild-type IDH1, mutant selectivity check | shares compounds with IDH1 R132H inh | WT IDH1 enzyme, NADPH diaphorase/resazurin fluorescence | Potency, µM (highest dose often 115 µM), without a hit: at the top dose activity change, negative = inhibition, usual class: inhibitors | 9% of 750 active | AID 623995;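 also: potency is read from the fitted curve at half-maximal effect; 0% = full WT IDH1 enzyme control and full inhibition = no enzyme wells; nearly all actives have a fitted effect of over 55% in size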
IDH1 R132H conf – mutant IDH1 (human) inhibition, confirmed | shares compounds with IDH1 R132H inh | Potency, µM (highest dose often 76.6 µM), inactives show top-dose activity change, negative = inhibition, actives largely listed as inhibitors | IDH1 R132H enzyme, NADPH diaphorase/resazurin fluorescence | 83% of 750 active; also: potency is read from the fitted curve at half-maximal effect; nearly all actives have a fitted effect of over 50% in size
Numbers without * were called inactive; ? = inconclusive; nt = not tested or not shown; [ ] = another dose, or the depositor's remark. Only some compounds are listed: those with a hit (about 5.2% of all), similar ones and a draw of the others. Calls follow the shape of the dose curve; as a rule, active = well fitted curve in the direction sought with a large enough effect; inconclusive = small, poorly fitted or top-dose-only effect, or another doubt; inactive = no such curve, though single readings can be large; an effect the other way counts as inactive or inconclusive.

SMILES	VDR inh	PLK1 PBD block	TrxR1 substrate	Sfp PPTase inh	rTrxR1 inhibitor	IDH1 R132H inh	IDH1 autofl	IDH1 WT	IDH1 R132H conf
O=C(c1ccncc1)N1N=C(c2ccc(Br)cc2)CC1c1ccccc1O (stereo not drawn)	0%	1%	0%[57.1 µM]	-70%	25%[57.1 µM]	35µM*	1	2%	16µM*
CCOC(=O)c1c(NC(=O)c2cc(C(C)C)on2)sc(C)c1C	-23%	nt	15%	nt	-12%	11%	nt	nt	nt
Cn1cccc1C(C(=O)NC1CCCCC1)N(C(=O)Cc1cccs1)c1ccc2c(c1)OCO2 (stereo not drawn)	0%	1%	-3%[57.1 µM]	3%	17%	?	7	0%	11µM*
CC(C)CNc1nnnc2c1sc1nc(N3CCOCC3)c3c(c12)CC(C)(C)SC3	-9%	-6%	3%	9%	-9%	?	10	?	?
C=CCOC(=O)NC(CC(=Nc1ccc(OC)cc1)C(=O)OC)c1ccccc1 (stereo not drawn)	0%	nt	nt	-24%	nt	nt	nt	nt	nt
CCCc1cc(C(=O)Nc2c(C)nn(Cc3ccc(Cl)c(Cl)c3)c2C)no1	0%	nt	-2%	nt	15%	-6%	nt	nt	nt
O=C(Nc1ccc(Oc2ccccc2)nc1)[C@H]1O[C@@H](n2ccc(=O)[nH]c2=O)[C@H](O)[C@@H]1O	nt	0%	nt	nt	nt	nt	nt	nt	nt
COc1cc(SC#N)ccc1N=Cc1c(C)[nH]n(-c2ccc(C)cc2C)c1=O	?	8.4µM*	-7%	-11%	-1%	41µM*	2	14%	16µM*
Cc1cc(C(=O)NNC(=S)NCc2ccccc2)no1	31%	-7%	-12%	16%	-20%	-7%	nt	nt	nt
CC1=CC(C)(C)N2C(=O)C3(C(C#N)=C(N)Oc4cc(O)ccc43)c3c(C)c(C)cc1c32 (stereo not drawn)	-16%	-7%	-5%	7%	5%	23µM*	5	10%	20µM*
C[C@H]1CN([C@@H](C)CO)C(=O)c2cccc(NS(=O)(=O)c3ccc(Cl)cc3)c2O[C@@H]1CN(C)CC1CCCCC1	-4%	-3%	2%	nt	3%	45µM*	-4	4%	32µM*
CC[C@H](C)N	11%	nt	nt	7%	nt	nt	nt	nt	nt
CN(C)c1ccc(/C=C/c2ccnc3c(Cl)cccc23)cc1	nt	nt	-7%	nt	-7%	nt	nt	nt	nt
CC(=O)NC1C(=O)N(CCN2CCOCC2)c2ccc(Cl)cc21 (stereo not drawn)	?	-13%	0%	?	-2%	41µM*	5	?	-118%
COc1ccc(N(C(=O)Cn2cnc3ccccc32)C(C(=O)NC2CCCCC2)c2ccccc2)cc1 (stereo not drawn)	5%	0%	-4%	2%	0%	9.3µM*	1	-6%	2.8µM*
C#CCn1cc[n+](CC(=O)N(C)C)c1	1%	-1%	3%	12%	-4%	0%	nt	nt	nt
